Assay outcomes deposited in PubChem by National Center for Advancing Translational Sciences (NCATS).
GALC G270D up: A Novel Cell-Based Assay to Identify Small Molecules for B -Galactocerebrosidase; P54803; Potency, µM (doses to about 57.5 µM), most hits filed as activators; AID 1159614, 2016; 145M-Twi-hGALC-G270D cells (Twitcher mouse brain line with human GALC G270D), HMU-beta-Gal fluorescence, 48 h; 0.1% of 45,000 active; note: potency is the fitted concentration of half-maximal effect; 0% is about no effect; nearly all actives have a fitted effect of over 65% in size
Target sequence (P54803 whole entry G286D): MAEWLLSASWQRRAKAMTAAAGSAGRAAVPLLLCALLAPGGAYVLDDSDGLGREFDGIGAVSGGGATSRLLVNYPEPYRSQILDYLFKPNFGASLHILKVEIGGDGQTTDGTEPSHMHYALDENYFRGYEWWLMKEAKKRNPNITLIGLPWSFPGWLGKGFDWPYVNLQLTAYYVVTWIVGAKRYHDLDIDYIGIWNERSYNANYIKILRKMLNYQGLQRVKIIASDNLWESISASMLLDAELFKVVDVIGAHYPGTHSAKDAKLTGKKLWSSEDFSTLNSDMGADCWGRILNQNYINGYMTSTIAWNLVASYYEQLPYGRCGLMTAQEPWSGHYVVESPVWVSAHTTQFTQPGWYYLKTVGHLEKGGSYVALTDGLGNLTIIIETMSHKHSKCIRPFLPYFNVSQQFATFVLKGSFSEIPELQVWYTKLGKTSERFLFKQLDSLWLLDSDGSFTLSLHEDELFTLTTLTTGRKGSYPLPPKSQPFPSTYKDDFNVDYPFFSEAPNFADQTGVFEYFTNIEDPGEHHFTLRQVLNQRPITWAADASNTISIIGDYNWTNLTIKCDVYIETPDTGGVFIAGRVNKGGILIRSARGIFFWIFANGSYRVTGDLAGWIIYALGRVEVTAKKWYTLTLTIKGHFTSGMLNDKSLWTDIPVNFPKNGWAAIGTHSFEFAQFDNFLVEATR
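Mutant human GALC (G270D), stably expressed in a Twitcher mouse brain cell line lacking endogenous GALC, is measured in live-treated cells via 6-hexadecanoylamino-4-methylumbelliferyl-β-galactoside hydrolysis (0.1 mM final, pH 5.2) with fluorescent detection.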
NTMT1 inh: Primary qHTS for Inhibitors of N-terminal methyltransferase 1 (NTMT1): MTaseGlo Assay | 2.5% of 59,000 active | N-terminal Xaa-Pro-Lys N-methyltransferase 1 (Homo sapiens), Q9BV86 | Potency, µM (titrated, usually from 114 µM), for inactives: at the highest dose activity change, negative = inhibition, actives largely listed as inhibitors | NTMT1 MTase-Glo SAH luminescence, purified enzyme;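 note: potency is the fitted concentration of half-maximal effect; plate controls were DMSO vehicle for no effect and no enzyme for full effect; nearly all actives have a fitted effect of over 65% in size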
p53null 32C kill: qHTS Screen for Compounds that Selectively Target Cancer Cells with p53 Mutations: Cytotoxicity of p53 Null Cells at the Permissive Temperature; H1299-neo p53 null cells, ATP luminescence, 24 h, 32C; Potency, µM (titrated, usually from 46.1 µM), without a hit: at the highest dose activity change, negative = cytotoxicity, hits mostly cytotoxic; AID 903, 2007; 0.62% of 55,000 active;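 note: potency is the fitted concentration of half-maximal effect; 0% = DMSO only and -100% = full killing by 100 µM tamoxifen; nearly all actives have a fitted effect of over 55% in size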
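H1299-neo (p53-null) cells, 600/well, were pre-incubated overnight at 37C, then exposed to compounds at up to 46 uM for 24 hr at 32C. Viability was measured as ATP content by luminescence, and AC50 values came from Hill fits.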
DRV1 agonist: qHTS for Agonists of Human Resolvin D1 Receptor DRV1 | CHO-K1 GPR32 beta-arrestin PathHunter luminescence, 90 min; zero percent set by DMSO-only wells | 2.5% of 48,000 active | activation, % at 76.9 µM;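 active = activation of at least 60% and not above a set upper limit, about 1 call in 100 departs from these limits; inconclusive = activation of 40% to 60%, or above that upper limit; inactive = activation under 40%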; note: 0% is about no effect
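PathHunter beta-arrestin recruitment in CHO-K1 cells stably expressing ProLink-tagged GPR32. Cells were exposed to compound for 90 min at 37 C, then chemiluminescence was read after 1 h detection at ambient temperature; DMSO served as basal control.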
FH mod: Identification of activators of human fumarate hydratase by quantitative high-throughput screening | FH coupled MDH/diaphorase resazurin fluorescence, 15 min | Potency, µM (top dose mostly 79.9 µM), for the others: top-dose activity change, negative = inhibition, usual class: inhibitors | 0.22% of 54,000 active; note: potency is the fitted concentration of half-maximal effect; % is set by controls: 0 for no effect and ±100 for the full control effect; the screen sought activators but most active calls are inhibition curves; nearly all actives have a fitted effect of over 45% in size
p53null 39C kill: qHTS Screen for Compounds that Selectively Target Cancer Cells with p53 Mutations: Cytotoxicity of p53 Null Cells at the Nonpermissive Temperature; H1299 p53-null (neo) cells, 39C, ATPlite viability, 24 h; Potency, µM (titrated, usually from 46.1 µM), for the others: at the top dose activity, negative = cell killing, most hits filed as cytotoxic; 0.97% of 55,000 active; AID 904, 2007;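 note: potency is the fitted concentration of half-maximal effect; 0% = DMSO only and -100% = full killing by 100 µM tamoxifen; nearly all actives have a fitted effect of over 50% in size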
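Cells seeded at 600/well, 37C overnight. Compound added (up to 46 uM), plates shifted to 39C for 24 hr. ATPlite added, luminescence read after 20 min at room temperature.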
Active calls of the source: *; ! = a repeat was not active; [ ] = dose if it differs, or a comment. Compounds with a hit are over-represented: about 3.9% of the library has one in this group of screens. Unless noted, calls come from the whole dose curve; as a rule, active = well fitted curve in the direction sought with a large enough effect; inconclusive = small, poorly fitted or top-dose-only effect, or another doubt; inactive = no such curve, though single readings can be large; an effect the other way counts as inactive or inconclusive.

Results for C[C@H]1CCN2C[C@]34C[C@@]5(C(=O)Nc6c5ccc5c6OC=CC(C)(C)O5)C(C)(C)C3C[C@]12C(=O)N4C (stereo partly drawn) ?
NTMT1 inh: -5%[29.8 µM]; FH mod: -2%[53.3 µM]

What do the screens show for `Cc1c(Cl)cccc1Nc1nc2ccc(C(=O)c3ccccc3)cc2n2cnnc12`?
GALC G270D up: inactive; NTMT1 inh: 19%; p53null 32C kill: -2%; DRV1 agonist: -23; FH mod: -19%; p53null 39C kill: 3%

What do the screens show for `COc1ccc(Nc2c3c(nc4ccc(NC(=O)c5cc(Cl)ccc5OC)cc24)CCCC3)cc1OC`?
GALC G270D up: inactive; NTMT1 inh: inconclusive; p53null 32C kill: 6.3µM*; DRV1 agonist: 61*; FH mod: -4%; p53null 39C kill: 5µM*

How did CCc1ccc(C(=O)c2cn(CC(=O)Nc3cc(OC)cc(OC)c3)c3ccc(CC)cc3c2=O)cc1 do in these assays?
GALC G270D up: inactive; NTMT1 inh: -23%; p53null 32C kill: 1%; DRV1 agonist: 8; FH mod: 4%; p53null 39C kill: -11%

How did CSc1ncc(C(=O)N2CCN(c3cccc(C(F)(F)F)c3)CC2)c(C)n1 do in these assays?
GALC G270D up: inactive; NTMT1 inh: 18%; p53null 32C kill: -9%; DRV1 agonist: 35; FH mod: -3%; p53null 39C kill: -11%

What do the screens show for `COC(=O)CC1OC(C)C2=C(O)c3c(O)cccc3C(=O)C23OC13` (stereo not drawn)?
NTMT1 inh: -8%[29.8 µM]; FH mod: inconclusive

How did Cc1cccc(-c2nc(SCc3cc(=O)c4c(C)cc(C)cc4[nH]3)n[nH]2)c1 do in these assays?
GALC G270D up: inactive; NTMT1 inh: -8%; p53null 32C kill: inconclusive; DRV1 agonist: 116*; FH mod: 6%; p53null 39C kill: inconclusive

What do the screens show for `CC(C)=CCC(O)[C@](C)(O)C1[C@H](O)C[C@@]2(C)C3CC=C4C(C[C@H](O)[C@@H](O[C@@H]5O[C@H](CO)[C@@H](O)[C@H](O)[C@H]5O)C4(C)C)[C@]3(C)C(=O)C[C@]12C` (stereo partly drawn)?
NTMT1 inh: 4%[12.6 µM]; FH mod: 1%[20.6 µM]

Results for Clc1cccc(C2=NC(c3cccs3)=Nc3ccc(Br)cc3N2)c1 ?
GALC G270D up: inactive; NTMT1 inh: 89µM*; p53null 32C kill: 11%; DRV1 agonist: -20; FH mod: inconclusive; p53null 39C kill: 3%

Results for Cc1nn2c(=O)cc(COC(=O)c3cccc(NC(=O)c4ccc(C(C)(C)C)cc4)c3)nc2s1 ?
GALC G270D up: inactive; NTMT1 inh: 0%; p53null 32C kill: 3.2µM*; DRV1 agonist: -8; FH mod: 6%; p53null 39C kill: 1.3µM*

Results for CC(C)(C)C[C@H]1N[C@@H](C(=O)NC2CCC(O)CC2)[C@H](c2cccc(Cl)c2F)[C@@]12C(=O)Nc1cc(Cl)ccc12 (stereo partly drawn) ?
NTMT1 inh: 24%

Results for Cc1ccc(OCCn2c(CCNC(=O)c3ccncc3)nc3ccccc32)cc1 ?
NTMT1 inh: 0%[57.5 µM]

How did N[C@@H](Cc1cc(I)c(O)c(I)c1)C(=O)O do in these assays?
GALC G270D up: inactive; NTMT1 inh: 14µM*; DRV1 agonist: -12; FH mod: -20%[53.3 µM]

What do the screens show for `CCn1ccc2c(OCC(=O)NCc3ccccc3)cccc2c1=O`?
GALC G270D up: inactive; NTMT1 inh: 16%; p53null 32C kill: -7%; DRV1 agonist: 22; FH mod: -4%; p53null 39C kill: -4%

What do the screens show for `COc1ccccc1NC(=O)N1CCN(c2ccc3nnc(-c4ccc(F)cc4)n3n2)CC1`?
GALC G270D up: inactive; NTMT1 inh: 79µM*; p53null 32C kill: -1%; DRV1 agonist: 5; FH mod: -14%; p53null 39C kill: -8%

Results for O=C(NOCC(O)CO)c1ccc(F)c(F)c1Nc1ccc(I)cc1F (stereo not drawn) ?
NTMT1 inh: -3%[57.5 µM]; FH mod: 0%

What do the screens show for `COc1ccccc1-c1cc(N)n(S(=O)(=O)c2ccc(F)c(C)c2)n1`?
p53null 32C kill: -3%; p53null 39C kill: -12%

How did CCOC(=O)C1CCN(C(=O)C2(NC(=O)Nc3ccccc3Cl)CCC2)CC1 do in these assays?
NTMT1 inh: 12%

How did CN(C/C=C/c1ccccc1)Cc1cccc2ccccc12 do in these assays?
GALC G270D up: inactive; NTMT1 inh: inconclusive; DRV1 agonist: 117*; FH mod: -2%[53.3 µM]

What do the screens show for `O=C(Cn1c(=O)oc2cc(S(=O)(=O)NC3CCCC3)ccc21)Nc1ccc(F)c(F)c1`?
GALC G270D up: inactive; NTMT1 inh: 5%; p53null 32C kill: -1%; DRV1 agonist: 91*; FH mod: -19%; p53null 39C kill: 4%

What do the screens show for `CC1CCN(c2ncnc3ccccc23)CC1`?
p53null 32C kill: -4%; p53null 39C kill: 4%

Results for COc1cccc(NS(=O)(=O)c2ccc3[nH]cc(C(=O)NC4CCCCC4)c(=O)c3c2)c1 ?
GALC G270D up: inactive; NTMT1 inh: 5%; p53null 32C kill: 2%; DRV1 agonist: 103*; FH mod: inconclusive; p53null 39C kill: inconclusive

What do the screens show for `CCC(C(=O)Nc1cccc(C#N)c1)n1c(=O)c(-c2ccccc2NC(C)=O)nc2ccccc21` (stereo not drawn)?
GALC G270D up: inactive; NTMT1 inh: 4%; p53null 32C kill: -10%; DRV1 agonist: -40; FH mod: inconclusive; p53null 39C kill: -2%

How did CCCCN1C(=O)C(O)(CC(=O)c2ccc(C(C)(C)C)cc2)c2ccccc21 (stereo not drawn) do in these assays?
GALC G270D up: inactive; NTMT1 inh: 4%; p53null 32C kill: 56%; DRV1 agonist: -5; FH mod: inconclusive; p53null 39C kill: 20µM*

What do the screens show for `CCC(=O)OCC(=O)C1(OC(=O)CC)C(C)CC2C3CCC4=CC(=O)C=CC4(C)C3(F)C(O)CC21C` (stereo not drawn)?
NTMT1 inh: 6%

What do the screens show for `Cc1ccc(Cc2nc3ccccc3nc2SCC(=O)NCCC(C)C)cc1`?
GALC G270D up: inactive; NTMT1 inh: 1%; p53null 32C kill: 1%; DRV1 agonist: -17; FH mod: -2%; p53null 39C kill: 7%
